# High-throughput results as filed in PubChem.
# Glioma ERSR ind = inducers of ER stress response in human glioma cells | 420,000 tested, 0.02% active | Potency, µM, actives largely listed as activators | U87-MG GRP78 promoter luciferase reporter, 16 h; further: series mostly up to about 76 µM; nearly all actives have a fitted effect of over 35% in size
#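 Stably transfected U87-MG glioma cells carrying a GRP78-based luciferase sensor; 16 h compound incubation. Luminescence end-point read 10 min after Bright-Glo addition at room temperature.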
# ALOX12 inh = ALOX12 (human) lipoxygenase inhibition. P18054. purified 12hLO, xylenol orange hydroperoxide absorbance. Potency, µM (highest dose often 108 µM), actives largely listed as inhibitors. 580,000 tested, 1.1% active. AID 1671190
# Target sequence (P18054 whole entry, looked up): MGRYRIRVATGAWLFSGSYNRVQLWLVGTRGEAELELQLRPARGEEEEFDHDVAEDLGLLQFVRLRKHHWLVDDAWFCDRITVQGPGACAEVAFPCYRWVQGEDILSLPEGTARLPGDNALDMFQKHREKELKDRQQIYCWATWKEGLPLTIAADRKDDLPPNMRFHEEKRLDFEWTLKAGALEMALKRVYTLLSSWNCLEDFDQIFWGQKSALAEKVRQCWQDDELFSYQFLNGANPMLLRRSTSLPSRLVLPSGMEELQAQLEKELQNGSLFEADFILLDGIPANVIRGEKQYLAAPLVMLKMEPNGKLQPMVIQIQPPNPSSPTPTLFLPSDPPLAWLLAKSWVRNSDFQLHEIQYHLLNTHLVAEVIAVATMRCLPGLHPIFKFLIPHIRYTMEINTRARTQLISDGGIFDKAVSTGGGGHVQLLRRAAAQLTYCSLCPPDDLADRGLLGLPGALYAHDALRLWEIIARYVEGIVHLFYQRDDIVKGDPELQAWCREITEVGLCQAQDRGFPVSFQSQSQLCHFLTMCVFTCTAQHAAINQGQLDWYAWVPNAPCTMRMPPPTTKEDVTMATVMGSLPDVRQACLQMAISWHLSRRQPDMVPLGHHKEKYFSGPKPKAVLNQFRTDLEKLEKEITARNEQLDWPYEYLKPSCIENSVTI
#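 Purified human 12hLO (150 nM final) in 25 mM Hepes, 0.01% Triton X-100, pH 7.0 was preincubated 15 min at room temperature with compound. Then 40 uM arachidonic acid was added, 30 min. Hydroperoxide was read by Fe-XO absorbance ratio 573/405 nm.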
# VDR inh = inhibitors of human vitamin D receptor; Potency, µM, hits mostly inhibitors; 400,000 tested, 0.93% active; AID 504847; VDR-SRC2-3 peptide fluorescence polarization, 2 h
#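 Measured by FP: displacement of SRC2-3 coactivator peptide from VDR by library compounds, following a two-hour ambient incubation.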
# G9a inh = G9a (human) methyltransferase inhibition; Q96KQ7; G9a H3K9 monomethylation, AlphaScreen, 2 h; Potency, µM (highest dose often 102 µM), usual class: inhibitors; 350,000 tested, 8.8% active; further: nearly all actives have a fitted effect of over 75% in size
#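 Chemiluminescent proximity detection of H3K9 monomethylation, read after 10 min bead incubation in the dark. Reaction: 20 nM G9a, 500 nM biotin-H3K9 peptide, 20 uM SAM cofactor, 2 h, room temperature, following 15 min enzyme-compound preincubation.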
# Numbers stand for hits; – = inactive; ? = inconclusive; · = no result given. The full list was thinned out, with hits kept by preference. The call rests on the fitted dose curve; in most records, active means well fitted curve in the direction sought with a large enough effect; inconclusive means small, poorly fitted or top-dose-only effect, or another doubt; inactive means no such curve, though single readings can be large; an effect the other way counts as inactive or inconclusive.
SMILES,Glioma ERSR ind,ALOX12 inh,VDR inh,G9a inh
N#CC1=C2SCN(C3CCCCC3)CN2C(=O)CC1c1ccc(Cl)cc1 (configuration not stated),–,?,22µM,2µM
O=C(COC(=O)c1cc([N+](=O)[O-])ccc1Cl)Nc1ccc2c(c1)OC(F)(F)O2,·,–,·,·
c1ccc2cc(OCCSc3nc4ccccc4o3)ccc2c1,·,–,·,·
N#CC1=C2SCN(C3CCCCC3)CN2C(=O)CC1c1c(F)cccc1Cl (configuration not stated),–,?,20µM,2.8µM
CCC12CN3CC(CC)(CN(C1)C3c1ccc(C(C)C)cc1)C2=O (configuration not stated),·,–,·,·
